# Screening results deposited in PubChem by several laboratories.
# Shown are actives, neighbours in structure and some others; about 0.97% of the full set was active somewhere.
# MEP2 TOR yeast – alters MEP2-GFP fluorescence in TOR pathway yeast screen; actives 0.51% (n = 330,000); S. cerevisiae MEP2-GFP strain, flow cytometry GFP, 3 h; 100% = DMSO control level; GFP response vs DMSO, % at 10 µM; AID 2016;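 active = GFP response versus DMSO above a set limit, roughly screen mean plus 3 SD, cut at about 180% in these data; inconclusive = fewer than 70 cells counted for a yeast strain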;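 also: median GFP fluorescence of the barcode-gated MEP2-GFP cells per well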
# RPL19A TOR yeast – yeast TOR pathway RPL19A-GFP modulation. S. cerevisiae RPL19A-GFP strain, flow cytometry, 3 h; stronger effect = lower value. percent response vs DMSO, % at 10 µM. actives 0.3% (n = 330,000);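 active = percent response vs DMSO below 50%; inconclusive = fewer than 70 events counted for the yeast strain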;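 also: median channel GFP fluorescence of the barcoded RPL19A-GFP strain; lower means less RPL19A-GFP as with rapamycin TOR inhibition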
# GASC-1 inh – human JMJD2C demethylase inhibition. Q9H3R0. AID 2099. actives 0.069% (n = 330,000). GST-JMJD2C(1-420) H3K9me3 demethylation, DELFIA europium. inhibition, % at 2.35 µM;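 active = more than half of a compound's replicate wells show inhibition beyond 50%, single wells judged on their own value; inconclusive = some, but no more than half, of replicates pass 50% inhibition; inactive = no replicate passes 50% inhibition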;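 also: signal counts dimethyl H3K9 product captured on neutravidin plate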
# Target sequence (Q9H3R0 1-420 limits assumed): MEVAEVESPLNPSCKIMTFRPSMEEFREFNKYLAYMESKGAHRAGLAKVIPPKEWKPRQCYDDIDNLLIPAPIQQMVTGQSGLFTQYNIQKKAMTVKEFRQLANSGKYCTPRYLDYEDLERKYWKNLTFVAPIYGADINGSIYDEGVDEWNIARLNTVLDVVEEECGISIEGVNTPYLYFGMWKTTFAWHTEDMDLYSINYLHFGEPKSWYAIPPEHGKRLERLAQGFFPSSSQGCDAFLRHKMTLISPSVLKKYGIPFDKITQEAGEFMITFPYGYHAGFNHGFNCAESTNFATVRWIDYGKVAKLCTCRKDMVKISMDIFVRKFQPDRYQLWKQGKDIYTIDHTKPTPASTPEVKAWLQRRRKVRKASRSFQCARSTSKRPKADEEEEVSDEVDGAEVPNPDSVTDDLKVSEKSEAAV
# LAP4-GFP MLPCN – yeast TOR pathway LAP4-GFP modulation | S. cerevisiae LAP4-GFP multiplex, flow cytometry GFP, 3 h; median GFP as percent of DMSO wells | GFP response vs DMSO, % at 10 µM | actives 0.34% (n = 320,000) | AID 2023;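 active = GFP response vs DMSO above a set limit, about the screen mean plus 3 SD, cut at about 150% in these data; inconclusive = under 70 cell events counted for the yeast strain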
# AGP1-GFP MLPCN – alters AGP1-GFP fluorescence in TOR pathway yeast screen; S. cerevisiae AGP1-GFP multiplex flow cytometry, 3 h; GFP as percent of DMSO wells; GFP response vs DMSO, % at 10 µM; actives 0.02% (n = 320,000);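 active = GFP response relative to DMSO above a set limit, near screen average plus 3 SD, cut at about 150% in these data; inconclusive = fewer than 70 cells counted for the yeast strain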;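 also: median GFP channel fluorescence of the gated AGP1 strain per well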
# CIT2-GFP yeast – modulators of TOR pathway CIT2-GFP in S. cerevisiae; S. cerevisiae CIT2-GFP strain, flow cytometry, 3 h; 100 means same as DMSO wells; GFP response vs DMSO, % at 10 µM; actives 0.065% (n = 320,000);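 active = GFP response relative to DMSO above a set limit, near the screen mean plus 3 SD, cut at about 150% in these data; inconclusive = Fewer than 70 cells measured for a yeast strain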;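 also: ratio of well median GFP fluorescence to mean of DMSO wells on the plate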
# Hits are given with their value; 0 = inactive; ? = inconclusive; - = no result shown; [ ] = another dose, or the depositor's remark.
SMILES,MEP2 TOR yeast,RPL19A TOR yeast,GASC-1 inh,LAP4-GFP MLPCN,AGP1-GFP MLPCN,CIT2-GFP yeast
Cc1ccccc1CNc1nnnn1C,0,50[may fluoresce violet],0,0,?,?
CC1C2=C(CC(C)(C)CC2=O)NC2=C1C(=O)CC(C)(C)C2,0,43[may fluoresce violet],0,0,0,?
COc1ccc(N2CCN(C(=O)CCc3nnc4ccc(N5CCCC5)nn34)CC2)cc1,190,0,0,0,0,0
O=C(NCc1ccc(F)cc1)C(c1ccco1)N(C(=O)c1csnn1)C1CC1 (centres undefined),219.4[may fluoresce violet],34.4[may fluoresce violet],0,0,?,?
Cc1nc2c(-c3ccc(Cl)cc3)cnn2c(N)c1-c1ccc(F)cc1,0,0,0,0,0,0
CC1(CCC(=O)N2CCCC(Nc3ccc(F)cc3)C2)CC1 (centres undefined),0,0,0,0,0,0
O=C(Cn1nc(-c2ccc(Cl)cc2)ccc1=O)NCC1COCCO1 (centres undefined),0,0,71.4,0,0,0
COc1ccc(C(=O)N(C(C)C)C(C)C)c(OC)c1,234[may fluoresce violet],38[may fluoresce violet],0,0,?,?
COC(=O)c1ccccc1NC(=O)c1cc(-c2ccco2)on1,214[may fluoresce violet],0,0,0,?,?
COCCn1c(N)c(N(Cc2ccccc2)C(=O)c2oc3ccccc3c2C)c(=O)[nH]c1=O,0,0,0,0,0,0
C[C@H](CO)N1C[C@H](C)[C@@H](CN(C)S(=O)(=O)c2cccs2)Oc2c(NC(=O)CCC(F)(F)F)cccc2C1=O,-,-,52,-,-,-
CCC1CCCCN1S(=O)(=O)c1ccc(NC(=O)C2CCCO2)cc1 (centres undefined),0,0,0,0,0,-
Cc1ccc(S(=O)(=O)N2CC(C)N(C(=O)N3CCOCC3)C2C)cc1 (centres undefined),0,0,0,0,0,0
Cc1cc(C)cc(Oc2nc3ccccn3c(=O)c2/C=C(\C#N)C(=O)NC2CCS(=O)(=O)C2)c1 (centres undefined),627[may fluoresce violet],0,0,0,?,?
CC(=O)Oc1oc(-c2ccccc2)nc1/C=N/c1ccccn1,0,0,0,0,0,0
N#C/C(=C\c1cccc(Oc2ccccc2)c1)C(=O)N1CCOCC1,0,0,0,155,0,0
CCOc1ccc(C(=O)N[C@H](C(=O)Nc2ccc(S(=O)(=O)Nc3nccs3)cc2)C(C)C)cc1,0,0,0,0,0,0
CCC(=O)Nc1cccc(NC(=O)c2ccccc2Br)c1,0,0,0,0,0,0
Cc1ccc(C(=O)c2nocc2C(=O)c2cccs2)cc1,0,0,0,155,-,0
CCOc1cc(CNCC2CCCN2CC)cc(Cl)c1OC (centres undefined),223[may fluoresce violet],45[may fluoresce violet],0,0,0,?
Cc1cccn2c(=O)c3cc(C(=O)NCCN4CCOCC4)c(=N)n(CCc4ccccc4)c3nc12,210[may fluoresce violet],47[may fluoresce violet],0,0,0,?
Cc1cc(Cl)ccc1OCCCC(=O)N1CCOCC1,222[may fluoresce violet],36[may fluoresce violet],0,0,?,?
O=C(Cn1c(=O)oc2ccccc21)N1CCCC1,0,0,0,0,0,0
CCOC(=O)c1cc2c(=O)n3ccccc3nc2n(CCOC)c1=NC(=O)C(C)(C)C,330.6,0,0,0,0,0
O=C(O)c1c[nH]c2ccc(S(=O)(=O)N3CCOCC3)cc12,252.2[may fluoresce violet],15.3[may fluoresce violet],0,0,?,?
SMILES,MEP2 TOR yeast,RPL19A TOR yeast,GASC-1 inh,LAP4-GFP MLPCN,AGP1-GFP MLPCN,CIT2-GFP yeast
Cc1cc2c(cc1S(=O)(=O)Nc1ccc(OC(F)(F)F)cc1)OCC(=O)N2,0,0,0,0,0,0
Cc1cc2cc3c(cc2nc1SCC(=O)N1CCOCC1)OCO3,294[may fluoresce violet],0,0,0,0,?
CNC[C@H]1Oc2ccc(NC(=O)Nc3ccccc3)cc2CC(=O)N([C@H](C)CO)C[C@H]1C,0,0,0,0,0,0
Fc1ccc(-c2nnc(Cc3ccc(Cl)cc3)o2)cc1,0,0,0,190,0,0
Cc1ccc(OCCCCn2ccnc2C)c(C)c1,196,0,0,0,0,0
Cc1noc(C)c1S(=O)(=O)N(C)C[C@H]1Oc2ccc(NC(=O)CCC(F)(F)F)cc2C(=O)N([C@H](C)CO)C[C@@H]1C,0,0,0,0,0,0
CCCC[n+]1c2ccccc2cc2ccccc21,234[may fluoresce violet],0,0,0,0,?
CC(C)CNC(=O)c1coc(=O)c(Br)c1,0,0,0,0,0,0
COC(=O)c1c(NC(=O)Cc2cccs2)sc2c1CCCC2,211[may fluoresce violet],0,0,0,?,?
C=CCNC(=O)/C(=C\c1ccc(OC)cc1)NC(=O)c1ccc([N+](=O)[O-])cc1,0,0,0,0,0,158
COc1cc2c(C(=O)N3CCN(C4CCCCC4)CC3)cn(CC(C)C)c(=O)c2cc1OC,201.0[may fluoresce violet],48.8[may fluoresce violet],0,0,0,?
CCOC(=O)c1cnc2c(-c3ccccc3)c(C)nn2c1N,0,0,0,0,0,0
Nc1c(C(=O)Nc2nc3ccccc3s2)sc2nc(-c3cccs3)ccc12,0,0,0,0,0,0
O=C(C[n+]1ccccc1)Nc1ccccc1C(F)(F)F,0,0,0,0,0,0
COc1ccc(-c2cc(=O)n(-c3nc4ccccc4[nH]3)[nH]2)cc1,0,0,0,181,0,0
CCOC(=O)c1c(C)n(S(=O)(=O)c2ccc(C)cc2)c2ccc(O)c(C(=O)O)c12,0,0,0,0,0,0
Cc1ccc(OCC(=O)NNC(=O)c2ccco2)c(C)c1,0,0,0,0,0,0
COc1ccccc1N1CCN(S(=O)(=O)c2c(C)sc3ncn(CC(=O)NCCN(C)C)c(=O)c23)CC1,258[may fluoresce violet],0,0,0,?,?
CCS(=O)(=O)Nc1ccc(C2=NN(C(=O)c3ccccc3)C(c3cccs3)C2)cc1 (centres undefined),0,0,0,0,0,0
Clc1ccc(SCc2cc(Cl)nc(-c3ccccc3)n2)cc1,0,0,0,0,0,0
Cc1cccc(NC(=O)CN2NS(=O)(=O)c3ccccc3C2=O)c1,315[may fluoresce violet],16[may fluoresce violet],0,0,?,?
COc1cc(C(C(=O)NC2CCCCC2)N(Cc2cccs2)C(=O)Cc2c[nH]c3ccccc23)cc(OC)c1OC (centres undefined),0,0,52,0,0,0
CN(C)C(=O)c1ccc(-c2cc3onc(-c4ccccc4)c3c(=O)n2C)cc1,0,0,0,0,0,0
O=C1CNC(=S)N1Cc1ccccc1,0,0,0,0,0,0
CC(C)c1ccc(OCC(=O)NNC(=S)NC(=O)C2CC2)cc1,0,0,0,154[may fluoresce green],0,0
Cc1nnc(NC(=O)c2nc(S(=O)(=O)Cc3ccccc3)ncc2Cl)s1,0,0,0,168,0,0
CCOC(=O)N1CCN(c2ccncc2S(=O)(=O)N2CCCCC2)CC1,0,0,0,0,0,0
Cc1cccc(N(C(=O)c2snc(C(N)=O)c2N)C(C(=O)NCC2CCCO2)c2ccc3ncccc3c2)c1 (centres undefined),0,0,0,0,0,0
